Laboratory results as given in PubChem BioAssay.
Values joined by “and” are separate entries in the source; they are usually repeats but may differ in a detail not shown here. Identical values can stand only once.

Tests used:
[1] = AGP1-GFP expression modulators, hit retest, confirmation, cell-based, flow cytometry, S. cerevisiae, cherry picks (AID 2273;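 active = GFP response above 150% of the DMSO level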;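 also: median GFP channel fluorescence over the whole cell population gate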); details: S. cerevisiae AGP1-GFP strain, 3 h, at 10 µM
[2] = target: Integrin beta-1 (Homo sapiens) + Integrin alpha-4 (Homo sapiens) (UniProt P13612+P05556); assay: inhibition of HUTS-21 binding to VLA-4, pilot screen, VLA-4 allosteric modulator project, U937 cells, HUTS-21 mAb, flow cytometry, validation set (AID 2674;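 active = inhibition above 50%, about 3 SD of the validation set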;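 also: antibody binding induced by the VLA-4 ligand LDV present at three times its Kd; 0% = LDV ligand with antibody and no compound and 100% = antibody without LDV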); details: HUTS-21 LIBS mAb binding, at 6.7 µM, active compounds read high, binding induced by LDV ligand
[3] = superoxide lowering in aged yeast cells, pilot screen, validation compound set (AID 2706;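 active = superoxide response below 65% of plate, a cut near 3 SD across the whole screen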;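 also: yeast exposed to compound for one week at 30 degrees C before staining; 100% = mean of all compound wells on the same plate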); details: S. cerevisiae aging, superoxide DHE fluorescence; at 10 µM; active compounds read low
[4] = target: Beta-adrenergic receptor kinase 1 (Homo sapiens) (UniProt P25098); assay: GRK2 binders displacing RNA aptamer, biochemical, validation, human GRK2, bead flow cytometry (AID 488806); details: bead-bound GRK2, FAM-aptamer displacement, at 10 µM, active compounds read high
[5] = target: Beta-2 adrenergic receptor (Homo sapiens) (UniProt P07550); assay: beta2AR agonists driving receptor internalization, pilot screen, cell-based, FAP fluorogen, flow cytometry, validation set (AID 504459;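 active = percent response above 42, roughly 3 SD of non-fluorescent test compounds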;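 also: agonist-driven loss of surface beta2AR via internalization measured by FAP dye flow cytometry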); details: Am2.2-beta2AR cells, FAP surface receptor flow cytometry; at 10 µM; active compounds read high
[6] = target: AP-2 complex subunit beta (Homo sapiens) (UniProt P63010); assay: inhibitors of arrestin peptide binding to AP2, pilot screen, biochemical, validation set, GST-AP2 beads, flow cytometry (AID 504541;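 active = inhibition above 54%, about 3 SD of non-fluorescent compounds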;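 also: AP2 carries R879A mutation and is captured from E. coli lysate; bead-bound FITC arrestin peptide fluorescence measuring arrestin peptide binding to AP2; 0% = DMSO wells and 100% = excess unlabeled arrestin peptide control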); details: FITC arrestin peptide, at 10 µM, active compounds read high, AP2 beta2 appendage fragment, R879A mutant
[7] = yeast V-ATPase proton transport modulators, S. cerevisiae, pHLuorin, HTS validation (AID 504600; in the data active = response above about 15%;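 also: plate controls were DMSO for no effect and reference compound for full effect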); details: S. cerevisiae pHLuorin cytosolic pH, at 10 µM, active compounds read high
[8] = tested on: anti-desmoglein-3 scFv antibody binding to human DSG3; assay: inhibitors of anti-DSG3 scFv binding to DSG3, pilot screen, biochemical, validation compound set, bead-based, flow cytometry (AID 588368;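 active = binding below the plate cutoff, the plate median minus 3 SD, with a reading above zero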;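 also: signal is the median channel fluorescence of bead-bound GFP antibody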); details: Protein G beads, DSG3-Fc, scFv-GFP binding, at 10 µM, active compounds read low
[9] = inhibitors of fungal efflux pumps CDR1, CDR2, MDR1, pilot screen, validation compound set, multiplex, phenotypic (AID 588506;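 active = efflux inhibition above 0.42, the validation set average plus 4 SD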;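 also: Nile Red retained in cells so higher fluorescence means more efflux inhibition; 0 = negative control wells and 1 = enniatin B 25 µM full block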); details: S. cerevisiae pump-expressing triplex, Nile Red efflux flow cytometry; at 10 µM; active compounds read high; the pumps come from Candida albicans
[10] = target: ATP-binding cassette sub-family B member 6 (Homo sapiens) (UniProt Q9NP58); assay: ABCB6 transporter inhibitors, pilot screen, K562-ABCB6 cells, flow cytometry, validation set (AID 588550;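 active = inhibition above the screen-wide mean plus 3 SD, about 51%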;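 also: 0% = DMSO wells and 100% = benzethonium chloride 70 µM positive control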); details: K562-ABCB6 porphyrin accumulation, 1 h, at 10 µM, active compounds read high
[11] = promoters of myeloid differentiation in arrested cells, primary screen, cell-based, GFP/MAC1 double positive, flow cytometry, validation set (AID 588685;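 active = differentiation response of at least 50%, scaled between solvent and reference control, from cells with both markers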;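 also: compound exposure lasts four days before antibody staining and flow analysis; 0% = DMSO wells and 100% = 5 µM fulvestrant positive control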); details: ER-HoxA9 marrow cells, active compounds read high, normalized: vehicle 0, fulvestrant 100

Sequence of Integrin beta-1 (Homo sapiens) + Integrin alpha-4 (Homo sapiens) (P05556 whole entry, looked up): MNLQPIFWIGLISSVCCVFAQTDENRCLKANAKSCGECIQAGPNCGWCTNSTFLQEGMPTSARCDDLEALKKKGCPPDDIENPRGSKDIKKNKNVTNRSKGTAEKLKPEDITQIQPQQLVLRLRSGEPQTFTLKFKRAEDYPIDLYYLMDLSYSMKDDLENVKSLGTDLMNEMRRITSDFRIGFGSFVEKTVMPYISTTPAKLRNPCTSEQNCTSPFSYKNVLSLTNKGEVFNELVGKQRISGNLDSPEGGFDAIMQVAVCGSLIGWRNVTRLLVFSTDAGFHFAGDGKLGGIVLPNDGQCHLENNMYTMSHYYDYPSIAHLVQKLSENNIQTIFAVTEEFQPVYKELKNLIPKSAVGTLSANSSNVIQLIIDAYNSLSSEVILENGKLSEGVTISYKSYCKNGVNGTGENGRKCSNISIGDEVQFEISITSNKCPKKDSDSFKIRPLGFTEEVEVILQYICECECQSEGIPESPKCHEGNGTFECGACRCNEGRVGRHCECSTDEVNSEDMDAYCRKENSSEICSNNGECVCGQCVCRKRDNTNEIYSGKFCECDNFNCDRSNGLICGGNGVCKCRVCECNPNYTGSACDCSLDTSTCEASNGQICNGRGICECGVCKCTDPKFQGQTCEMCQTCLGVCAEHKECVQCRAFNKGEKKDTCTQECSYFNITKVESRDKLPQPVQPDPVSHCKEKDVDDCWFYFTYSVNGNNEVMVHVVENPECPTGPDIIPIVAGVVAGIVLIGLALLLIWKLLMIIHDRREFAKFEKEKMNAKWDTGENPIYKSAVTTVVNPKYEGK
Sequence of Integrin beta-1 (Homo sapiens) + Integrin alpha-4 (Homo sapiens) (P13612 whole entry, looked up): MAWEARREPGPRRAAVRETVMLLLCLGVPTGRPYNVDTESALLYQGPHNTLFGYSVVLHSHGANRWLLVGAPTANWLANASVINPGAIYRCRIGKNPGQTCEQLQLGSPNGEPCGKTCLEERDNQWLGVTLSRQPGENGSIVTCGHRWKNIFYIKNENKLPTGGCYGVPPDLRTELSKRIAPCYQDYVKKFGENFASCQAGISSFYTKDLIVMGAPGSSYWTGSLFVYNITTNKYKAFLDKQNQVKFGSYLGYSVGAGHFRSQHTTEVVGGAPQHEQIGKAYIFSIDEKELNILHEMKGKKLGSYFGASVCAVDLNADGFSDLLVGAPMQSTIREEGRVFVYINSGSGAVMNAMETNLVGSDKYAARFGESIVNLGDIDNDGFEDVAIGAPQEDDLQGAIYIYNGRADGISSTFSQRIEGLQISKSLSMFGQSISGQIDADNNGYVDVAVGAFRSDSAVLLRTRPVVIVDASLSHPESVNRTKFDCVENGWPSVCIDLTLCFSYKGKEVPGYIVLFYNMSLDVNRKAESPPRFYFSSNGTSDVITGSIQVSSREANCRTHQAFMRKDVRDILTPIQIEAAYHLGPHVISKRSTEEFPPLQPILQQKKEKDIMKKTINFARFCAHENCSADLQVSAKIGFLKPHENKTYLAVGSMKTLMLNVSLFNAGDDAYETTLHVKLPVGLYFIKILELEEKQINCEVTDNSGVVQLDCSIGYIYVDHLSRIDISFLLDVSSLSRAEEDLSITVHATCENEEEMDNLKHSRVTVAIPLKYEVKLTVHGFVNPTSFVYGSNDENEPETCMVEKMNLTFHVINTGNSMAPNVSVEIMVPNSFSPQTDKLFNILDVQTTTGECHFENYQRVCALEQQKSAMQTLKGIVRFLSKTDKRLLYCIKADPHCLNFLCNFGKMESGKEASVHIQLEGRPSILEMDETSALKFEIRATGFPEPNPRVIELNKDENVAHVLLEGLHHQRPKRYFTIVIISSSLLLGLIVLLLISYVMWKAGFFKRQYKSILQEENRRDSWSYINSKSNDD
Sequence of Beta-2 adrenergic receptor (Homo sapiens) (P07550 whole entry, looked up): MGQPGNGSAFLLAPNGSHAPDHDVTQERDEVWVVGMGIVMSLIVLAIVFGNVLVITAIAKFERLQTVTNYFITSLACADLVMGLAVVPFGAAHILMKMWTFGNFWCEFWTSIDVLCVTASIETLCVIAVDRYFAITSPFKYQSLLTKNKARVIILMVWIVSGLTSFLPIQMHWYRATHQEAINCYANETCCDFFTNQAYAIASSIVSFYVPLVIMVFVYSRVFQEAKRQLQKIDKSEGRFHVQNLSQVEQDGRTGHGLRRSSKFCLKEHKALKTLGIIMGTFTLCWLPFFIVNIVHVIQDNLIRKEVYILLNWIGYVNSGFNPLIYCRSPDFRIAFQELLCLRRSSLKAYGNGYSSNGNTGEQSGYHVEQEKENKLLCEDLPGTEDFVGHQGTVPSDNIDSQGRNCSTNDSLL
Sequence of Beta-adrenergic receptor kinase 1 (Homo sapiens) (P25098 whole entry, looked up): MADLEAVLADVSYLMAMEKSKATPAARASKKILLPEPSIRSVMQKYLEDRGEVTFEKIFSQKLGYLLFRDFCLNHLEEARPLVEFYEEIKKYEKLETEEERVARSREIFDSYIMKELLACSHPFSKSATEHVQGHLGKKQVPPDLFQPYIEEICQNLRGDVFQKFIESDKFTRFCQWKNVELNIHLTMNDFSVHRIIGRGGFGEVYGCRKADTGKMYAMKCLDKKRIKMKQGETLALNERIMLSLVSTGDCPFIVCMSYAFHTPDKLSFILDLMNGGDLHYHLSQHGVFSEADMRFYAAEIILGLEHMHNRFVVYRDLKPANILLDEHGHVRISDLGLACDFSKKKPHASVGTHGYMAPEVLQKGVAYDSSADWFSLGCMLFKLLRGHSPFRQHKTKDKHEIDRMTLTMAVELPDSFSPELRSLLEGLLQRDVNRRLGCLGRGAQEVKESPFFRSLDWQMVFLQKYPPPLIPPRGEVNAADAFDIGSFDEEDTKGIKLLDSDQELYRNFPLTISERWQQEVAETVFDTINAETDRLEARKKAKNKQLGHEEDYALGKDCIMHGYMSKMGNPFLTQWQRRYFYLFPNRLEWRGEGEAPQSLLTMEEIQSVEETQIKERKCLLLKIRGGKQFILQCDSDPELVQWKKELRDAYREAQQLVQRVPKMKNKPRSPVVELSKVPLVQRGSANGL
Sequence of ATP-binding cassette sub-family B member 6 (Homo sapiens) (Q9NP58 whole entry, looked up): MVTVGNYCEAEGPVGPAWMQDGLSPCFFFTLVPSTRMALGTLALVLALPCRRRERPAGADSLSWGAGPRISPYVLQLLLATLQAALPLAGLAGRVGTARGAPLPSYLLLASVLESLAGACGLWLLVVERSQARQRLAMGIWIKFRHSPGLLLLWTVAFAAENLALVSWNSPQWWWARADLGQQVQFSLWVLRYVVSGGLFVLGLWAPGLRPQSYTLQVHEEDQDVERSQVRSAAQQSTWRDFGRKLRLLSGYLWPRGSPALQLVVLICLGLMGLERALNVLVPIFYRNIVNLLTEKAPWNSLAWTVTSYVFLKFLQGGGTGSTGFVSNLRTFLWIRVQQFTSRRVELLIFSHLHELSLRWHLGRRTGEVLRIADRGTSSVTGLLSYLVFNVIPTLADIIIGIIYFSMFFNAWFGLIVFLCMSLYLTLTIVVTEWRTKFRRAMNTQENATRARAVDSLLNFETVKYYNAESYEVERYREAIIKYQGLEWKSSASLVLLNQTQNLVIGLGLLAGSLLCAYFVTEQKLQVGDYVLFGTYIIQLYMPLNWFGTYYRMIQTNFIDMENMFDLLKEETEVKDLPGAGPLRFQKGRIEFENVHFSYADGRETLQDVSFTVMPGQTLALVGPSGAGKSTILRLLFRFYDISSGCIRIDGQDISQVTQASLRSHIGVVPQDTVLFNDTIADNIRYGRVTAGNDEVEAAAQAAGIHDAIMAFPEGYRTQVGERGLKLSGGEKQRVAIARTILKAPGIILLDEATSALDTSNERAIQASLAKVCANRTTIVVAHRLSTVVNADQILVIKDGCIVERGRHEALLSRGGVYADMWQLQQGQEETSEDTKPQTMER
Sequence of AP-2 complex subunit beta (Homo sapiens) (P63010 whole entry, looked up, the tested form may be a part, one chain of several): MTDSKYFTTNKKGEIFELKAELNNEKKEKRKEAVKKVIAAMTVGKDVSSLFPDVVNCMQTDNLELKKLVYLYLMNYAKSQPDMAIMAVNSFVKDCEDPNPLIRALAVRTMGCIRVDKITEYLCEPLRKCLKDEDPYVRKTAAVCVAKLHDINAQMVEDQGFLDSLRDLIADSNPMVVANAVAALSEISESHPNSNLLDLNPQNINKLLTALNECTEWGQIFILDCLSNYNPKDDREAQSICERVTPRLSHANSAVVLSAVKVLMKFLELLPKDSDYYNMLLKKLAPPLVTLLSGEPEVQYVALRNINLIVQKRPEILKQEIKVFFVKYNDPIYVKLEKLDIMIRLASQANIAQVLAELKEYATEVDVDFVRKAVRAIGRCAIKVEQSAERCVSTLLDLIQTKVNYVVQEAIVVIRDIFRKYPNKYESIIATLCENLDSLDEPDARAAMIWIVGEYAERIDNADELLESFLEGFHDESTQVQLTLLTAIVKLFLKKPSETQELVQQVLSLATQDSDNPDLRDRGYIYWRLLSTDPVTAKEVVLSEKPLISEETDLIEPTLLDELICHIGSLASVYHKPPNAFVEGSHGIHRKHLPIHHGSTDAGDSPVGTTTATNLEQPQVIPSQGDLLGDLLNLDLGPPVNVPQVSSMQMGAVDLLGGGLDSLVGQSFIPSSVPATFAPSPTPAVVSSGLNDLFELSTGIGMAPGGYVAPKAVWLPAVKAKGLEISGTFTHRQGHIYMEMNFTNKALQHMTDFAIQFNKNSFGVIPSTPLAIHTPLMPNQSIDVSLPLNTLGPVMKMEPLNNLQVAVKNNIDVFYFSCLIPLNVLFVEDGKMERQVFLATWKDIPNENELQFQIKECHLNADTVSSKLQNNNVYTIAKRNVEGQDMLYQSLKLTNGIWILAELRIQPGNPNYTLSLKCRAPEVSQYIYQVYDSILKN

C[n+]1ccccc1/C=N/O
inactive: GFP response, % of DMSO [1] 98% | inhibition [2] 15.2% and -21.2% | superoxide response (% of plate) [3] 102% and 95% | aptamer binding inhibition [4] 2% and 0% | response [5] 5.73% and -2.86% | inhibition [6] -7.09% and 7.17% | response [7] -0.64% and -1.12% | binding (% of control) [8] 104% and 95.1% | efflux inhibition (fraction of control) [9] -0.2 and -0.47 | inhibition [10] 9% and 0% | differentiation response [11] 0.82% and 2.74%

N#C/C(C(N)=O)=c1/ccc2c(c1)N1C3=C(CCCC3)CC3CCCCC31N=2 (stereo not given)
inactive: GFP response, % of DMSO [1] 100% | inhibition [2] -74.8% | superoxide response (% of plate) [3] 92.3% | aptamer binding inhibition [4] -5% | response [5] 5.12% | inhibition [6] 46.9% | response [7] -2.62% | binding (% of control) [8] 98.3% | efflux inhibition (fraction of control) [9] 0.37 | inhibition [10] -58% | differentiation response [11] -16.3%

COc1ccc(-c2noc(-c3ccccc3-c3ccccc3)n2)cc1
inactive: GFP response, % of DMSO [1] 101% | inhibition [2] -15.8% | superoxide response (% of plate) [3] 94.3% | aptamer binding inhibition [4] 8% | response [5] 3.77% | inhibition [6] 19.4% | response [7] -3.56% | binding (% of control) [8] 100% | efflux inhibition (fraction of control) [9] 0.19 | inhibition [10] 6% | differentiation response [11] -1.64%

O=C(/C=C/c1ccccc1)c1ccccc1
inactive: GFP response, % of DMSO [1] 99.7% | inhibition [2] 2.58% | superoxide response (% of plate) [3] 92.2% | aptamer binding inhibition [4] 4% | response [5] 5.66% | inhibition [6] -4.66% | response [7] -0.45% | binding (% of control) [8] 107% | efflux inhibition (fraction of control) [9] -0.31 | inhibition [10] 14% | differentiation response [11] 9.83%

c1ccc2c(c1)CCOC2CNCCCN1CCCCC1 (stereo not given)
inactive: GFP response, % of DMSO [1] 98.5% | inhibition [2] 14.2% | superoxide response (% of plate) [3] 110% | aptamer binding inhibition [4] -3% | response [5] 0.72% | inhibition [6] -5.37% | response [7] -6.48% | binding (% of control) [8] 105% | efflux inhibition (fraction of control) [9] 0.01 | inhibition [10] -2% | differentiation response [11] -3.28%
